# Data taken from PubChem BioAssay (NCI).
# Compounds without any hit were thinned out: in the full panel of roughly 83,000, 20% have a hit.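 96-well plates, one dose, 48 hours. Percent growth reported; active if below 10.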 A number with no mark means an inactive call. Active and inactive are the calls of the source.
# Tests used:
# Test in all cases: NCI-60 one-dose screen, 48 h (100 = growth as untreated, 0 = no growth, -100 = all killed)
# Conditions in all cases: 10 µM
# DU-145 prostate = tested on: DU-145 prostate
# K-562 leukemia = tested on: K-562 leukemia
# MALME-3M melanoma = tested on: MALME-3M melanoma
# MDA-MB-231 breast = tested on: MDA-MB-231 breast
# RXF 393 renal = tested on: RXF 393 renal
# SF-268 CNS = tested on: SF-268 CNS
# SF-295 CNS = tested on: SF-295 CNS
# SF-539 CNS = tested on: SF-539 CNS
# UACC-257 melanoma = tested on: UACC-257 melanoma
# M14 melanoma = tested on: M14 melanoma
Compound,growth (DU-145 prostate),growth (K-562 leukemia),growth (MALME-3M melanoma),growth (MDA-MB-231 breast),growth (RXF 393 renal),growth (SF-268 CNS),growth (SF-295 CNS),growth (SF-539 CNS),growth (UACC-257 melanoma),growth (M14 melanoma)
O=C(c1ccc(Cl)cc1)C1[C@H](c2ccccc2Br)[C@@H](c2ccccc2)NC12C(=O)Nc1ccc(Cl)cc12 (stereo not given in full),29.1%,7.94% (active),51.8%,5.9% (active),-33.7% (active),23.4%,15.2%,39.7%,42.5%,25.2%
C/C(=C\CC/C=C(\C)CC/C=C(\C)CC[C@@H](O)C(C)(C)O)CC/C=C(\C)CC[C@@H](O)C(C)(C)O,63.7%,10.4%,44.8%,61.4%,16.5%,57.5%,9.52% (active),43%,21.1%,22.7%
O=C1Nc2cc(-c3ccc(NC(=O)c4cccs4)cc3)ccc2/C1=C/c1ccc[nH]1,32.7%,80.8%,78.2%,61%,73.9%,73.5%,55.1%,83.9%,75.2%,88.9%
COC(=O)CC1CC1C1Cc2c(nc(N(C)S(C)(=O)=O)nc2C(C)C)-c2ccc(F)cc21 (stereo not given),92.7%,34.3%,112%,69.3%,79.8%,93.8%,72.4%,96%,83.8%,70.4%
Cc1ccc(CSc2nc(Cl)c(C#N)c(-c3ccc(F)cc3)n2)cc1,75.1%,55.7%,113%,96.5%,70.2%,81.8%,70.2%,71.8%,75.3%,87.6%
O=C1NC(=NC23CC4CC(CC(C4)C2)C3)N/C1=C\c1ccc2ncoc2c1,7.99% (active),12.1%,-24.3% (active),-1.98% (active),-52.5% (active),9.72% (active),11.2%,-49.2% (active),4.63% (active),29.4%
Nc1n[nH]c2cccc(C#Cc3cccc(NC(=O)Nc4cc(C(F)(F)F)cc(C(F)(F)F)c4)c3)c12,7.02% (active),-57.4% (active),-67.6% (active),-93.4% (active),-70.9% (active),-2.88% (active),-75.3% (active),-73% (active),-57.3% (active),-9.94% (active)
O=C1NC(=NC23CC4CC(CC(C4)C2)C3)N/C1=C\c1ccc2ncccc2n1,2.14% (active),13.6%,-41.3% (active),-18.5% (active),-78.1% (active),-29.8% (active),-27.5% (active),-77.7% (active),-4.23% (active),14.5%
Nc1nnc(-c2c[nH]c3ccc(F)cc23)c(-c2c[nH]c3ncccc23)n1,82%,31.9%,71.6%,39.1%,82.8%,80.2%,36.6%,30%,105%,63.5%
O=c1oc2ccc(-c3ccc(F)cc3F)cc2c(=O)n1-c1ccc(F)c(Cl)c1,12.6%,3.74% (active),-29.1% (active),-27.6% (active),-19.7% (active),2.31% (active),-80.3% (active),-5.14% (active),-15.9% (active),12.8%
C=C1CCC2C3(C)COC(c4cc(F)cc(F)c4)OC3CCC2(C)C1C/C=C1/C(=O)OCC1O (stereo not given),-52.9% (active),12.7%,-78.8% (active),-63.7% (active),-73.7% (active),36.7%,-82.7% (active),-90.9% (active),-85.4% (active),-64.6% (active)
C=C1CCC2C3(C)COC(c4ccccc4F)OC3CCC2(C)C1C/C=C1/C(=O)OCC1O (stereo not given),-27.8% (active),12.3%,-76.8% (active),-54% (active),-68.5% (active),58%,-36.1% (active),-87.5% (active),-77.6% (active),-54.1% (active)
O=C(c1ccc(Cl)cc1)C1[C@H](c2ccc(Br)cc2)[C@@H](c2ccccc2)NC12C(=O)Nc1ccc(Br)cc12 (stereo not given in full),-43.2% (active),-37.6% (active),-95.5% (active),-96.1% (active),-94.8% (active),-28.6% (active),-97.2% (active),-88.8% (active),-71.3% (active),3.03% (active)
